According to PubChem BioAssay (Tox21):
Records with an inconclusive call do not appear. Calls of active or inactive are those of the source. Unless noted, calls follow the shape of the dose curve; as a rule, active = well fitted curve in the direction sought with a large enough effect in the repeat runs; inconclusive = weak or mixed curves; inactive = no such curve, though single readings can be large; an effect the other way counts as inactive or inconclusive.

Experiments:
[1] = qHTS assay to identify small molecule antagonists of the glucocorticoid receptor (GR) signaling pathway - cell viability counter screen (AID 720693); also: nearly all actives have a fitted effect of over 55% in size
[2] = qHTS assay for identifying genotoxic compounds that show differential cytotoxicity against isogenic chicken DT40 cell lines with known DNA damage response pathways - wild type cell line (AID 743012); also: nearly all actives have a fitted effect of over 60% in size; also: potency is read from the fitted curve at half-maximal effect
Procedure, shortened: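 Quantitative HTS on parental DT40 cells: 40 h compound treatment at 37 C/5% CO2, with viability then determined by CellTiter-Glo luminescence. Values serve as the DNA repair-proficient reference for differential cytotoxicity.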

[3] = qHTS assay to identify small molecule antagonists of the androgen receptor (AR) signaling pathway - cell viability counter screen (AID 743033; also: nearly all actives have a fitted effect of over 45% in size)
[4] = biological target: Androgen receptor (Homo sapiens) (UniProt P10275); assay: qHTS assay to identify small molecule antagonists of the androgen receptor (AR) signaling pathway (AID 743035; active = well fitted inhibition curve with a large enough effect in the signal ratio in the repeat runs, not every such curve was filed as active; the % refers to the signal ratio)
Androgen receptor (Homo sapiens), sequence (P10275 whole entry, looked up): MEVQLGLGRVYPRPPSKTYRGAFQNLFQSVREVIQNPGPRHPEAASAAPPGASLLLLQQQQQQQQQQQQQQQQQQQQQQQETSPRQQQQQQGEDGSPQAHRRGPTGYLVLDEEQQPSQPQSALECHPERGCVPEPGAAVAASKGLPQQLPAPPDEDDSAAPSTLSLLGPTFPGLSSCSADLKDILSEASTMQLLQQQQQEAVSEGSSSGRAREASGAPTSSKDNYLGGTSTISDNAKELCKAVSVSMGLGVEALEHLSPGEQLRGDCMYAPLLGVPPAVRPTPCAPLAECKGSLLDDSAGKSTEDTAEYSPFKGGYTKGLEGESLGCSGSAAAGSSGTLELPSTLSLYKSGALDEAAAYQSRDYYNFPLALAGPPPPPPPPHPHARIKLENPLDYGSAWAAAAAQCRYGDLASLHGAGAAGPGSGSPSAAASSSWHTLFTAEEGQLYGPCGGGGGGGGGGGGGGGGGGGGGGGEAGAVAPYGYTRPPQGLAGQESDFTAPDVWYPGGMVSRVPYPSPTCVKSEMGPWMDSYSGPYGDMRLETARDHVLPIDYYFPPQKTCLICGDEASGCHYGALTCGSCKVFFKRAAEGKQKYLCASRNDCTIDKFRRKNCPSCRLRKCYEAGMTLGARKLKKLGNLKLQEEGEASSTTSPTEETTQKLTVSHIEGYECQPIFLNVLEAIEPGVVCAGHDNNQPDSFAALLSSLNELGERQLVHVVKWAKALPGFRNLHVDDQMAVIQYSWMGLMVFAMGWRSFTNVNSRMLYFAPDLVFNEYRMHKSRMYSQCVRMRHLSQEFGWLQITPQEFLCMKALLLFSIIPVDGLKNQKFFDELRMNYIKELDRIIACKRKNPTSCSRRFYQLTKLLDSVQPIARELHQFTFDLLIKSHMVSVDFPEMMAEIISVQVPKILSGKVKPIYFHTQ
Procedure, shortened: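 Cell line: GeneBLAzer AR-UAS-bla GripTite (HEK293). Stimulus: R1881 added after compound. Exposure: 16 h, 37C, 5% CO2. Readout: LiveBLAzer B/G FRET fluorescence after 2 h at room temperature.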

[5] = biological target: Androgen receptor (Homo sapiens) (UniProt P10275); assay: qHTS assay to identify small molecule agonists of the androgen receptor (AR) signaling pathway using the MDA cell line (AID 743040; also: nearly all actives have a fitted effect of over 20% in size)
Procedure, shortened: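 Luminescence from ONE-Glo, read after 30 min at room temperature, reflects MMTV-driven luciferase in MDA-kb2 cells (AR- and GR-responsive). Treatment lasted 16 h at 37C, 0% CO2.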

[6] = biological target: Androgen receptor (Homo sapiens) (UniProt P10275); assay: qHTS assay to identify small molecule antagonists of the androgen receptor (AR) signaling pathway using the MDA cell line (AID 743042; also: nearly all actives have a fitted effect of over 55% in size)
Procedure, shortened: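 MDA-kb2 cells (human breast carcinoma, stably carrying an MMTV-luciferase reporter responsive to AR and GR) were plated at 3,000 cells/well and preincubated 5 hr at 37C, then given compound plus R1881 agonist for 16 h. ONE-Glo luminescence was read.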

[7] = qHTS assay for identifying genotoxic compounds that show differential cytotoxicity against isogenic chicken DT40 cell lines with known DNA damage response pathways - Rev3 mutant cell line (AID 743014); also: nearly all actives have a fitted effect of over 55% in size; also: potency is read from the fitted curve at half-maximal effect
[8] = qHTS assay to identify small molecule antagonists of the androgen receptor (AR) signaling pathway using the MDA cell line - cell viability counter screen (AID 743041; also: nearly all actives have a fitted effect of over 45% in size)
Procedure, shortened: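 Viability counter screen run alongside the AR antagonist reporter: cells seeded 5 h before compound, R1881 added, 16 h incubation at 37C without CO2, fluorescent CellTiter-Fluor signal quantified.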

[9] = biological target: Androgen receptor (Homo sapiens) (UniProt P10275); assay: qHTS assay to identify small molecule agonists of the androgen receptor (AR) signaling pathway (AID 743036; active = well fitted activation curve with a large enough effect in the signal ratio in the repeat runs, with a control signal flat, not every such curve was filed as active; the % refers to the signal ratio)
Procedure, shortened: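 AR-UAS-bla HEK293 cells, plated 4 h before dosing, were treated with compound for 16 h at 37C. beta-Lactamase reporter read after 2 h with LiveBLAzer B/G FRET substrate at room temperature.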

[10] = qHTS assay for identifying genotoxic compounds that show differential cytotoxicity against isogenic chicken DT40 cell lines with known DNA damage response pathways - Rad54/Ku70 mutant cell line (AID 743015); also: nearly all actives have a fitted effect of over 60% in size; also: potency is read from the fitted curve at half-maximal effect

Measured: Potency

CN(C(=O)C(Cl)Cl)c1ccc(OC(=O)c2ccco2)cc1
active: [2] 26.6 µM
inactive: [1] | [3] | [4] | [5] | [6]

CCCc1c(OCCCOc2ccc(OCC(=O)O)cc2)ccc(C(C)=O)c1O
inactive: [1] | [2] | [7] | [5] | [8] | [6]

CCC(C(=O)OCCN(CC)CC)c1ccccc1 (stereo unspecified)
inactive: [1] | [2] | [3] | [4] | [9] | [5] | [8] | [6]

Cc1cnc(C)c(C)n1
inactive: [1] | [2] | [3] | [8]

Cc1ccnc2ccccc12
inactive: [1] | [2] | [10] | [3] | [8]

COC(=O)CC(=O)C(C)(C)C
active: [7] 61.1 µM
inactive: [1] | [2] | [3] | [8]

NC(=O)Nc1ccc(Cl)c(Cl)c1
active: [7] 60.9 µM | [10] 60.9 µM
inactive: [1] | [3] | [8]

OCCSc1ccccc1
inactive: [1] | [2] | [10] | [3]

CCOC(=O)C(C)Oc1ccc(Oc2nc3ccc(Cl)cc3o2)cc1 (stereo unspecified)
inactive: [1] | [3] | [5] | [8] | [6]
active: [7] 68.6 µM | [10] 61.1 µM

C/C=C(\C)C(=O)OCCC(C)CCC=C(C)C (stereo unspecified)
inactive: [1] | [2] | [3] | [8]

Cc1ccc(S)cc1
inactive: [1] | [3] | [8]
active: [2] 61.1 µM

O=[N+]([O-])c1cccc(S(=O)(=O)NCCNS(=O)(=O)c2cccc([N+](=O)[O-])c2)c1
inactive: [1] | [2] | [10] | [3] | [5] | [8] | [6]

CC1(C)C(=O)N(Br)C(=O)N1Cl
active: [2] 61.1 µM | [7] 61.1 µM
inactive: [1] | [3] | [8]

N#C/C(=C1\SCC(c2ccccc2Cl)S1)n1ccnc1 (stereo unspecified)
inactive: [1] | [3] | [4] | [9] | [8] | [6]
active: [7] 26.6 µM | [10] 29.8 µM

Cc1nc2ccccn2c(=O)c1CCN1CCC(C(=O)c2ccc(F)cc2)CC1
inactive: [1] | [7] | [3]

NCC1CCCC(CN)C1 (stereo unspecified)
inactive: [1] | [7] | [10] | [3] | [4] | [9] | [5] | [8] | [6]

O=C(CS)OCCOC(=O)CS
inactive: [1] | [3] | [8]
active: [7] 68.6 µM | [10] 61.1 µM

CCCCCCCCCOC(C)=O
inactive: [1] | [2] | [7] | [3] | [8]

Cc1ccc(/C=N/n2c(-c3ccccc3)csc2=S)cc1
inactive: [1] | [3] | [8]
active: [2] 26.6 µM | [10] 29.8 µM

C(=C\c1ccccc1)/CN1CCN(C(c2ccccc2)c2ccccc2)CC1
inactive: [1] | [7] | [3]

Cc1cc(O)c2c(O)c3c(O)cccc3cc2c1
inactive: [1] | [2] | [7] | [3] | [4] | [5] | [8] | [6]

NC(=O)N(O)[C@@H]1COc2cc(OCc3ccccc3)ccc21
active: [7] 68.6 µM | [10] 61.1 µM
inactive: [1] | [3] | [8]

Nc1ccc(S(=O)(=O)O)cc1
inactive: [1] | [10] | [3] | [8]
active: [7] 54.8 µM
